Screening results deposited in PubChem by National Center for Advancing Translational Sciences (NCATS).
Compounds with a hit are over-represented: about 5.7% of the library has one in this group of screens.
GLP-1R inv ag: acts as inverse agonist at human GLP-1 receptor | P43220 | Potency, µM (titrated, usually from 38.3 µM), for inactives: at the highest dose activity change, negative = inhibition, most hits filed as inhibitors | HEK293 GLP-1R CRE-luciferase, luminescence, 24 h; GLP-1R form is constitutively active | actives 1.6% (n = 410,000); also: potency is read from the fitted curve at half-maximal effect; % is scaled to controls: 0 for no effect and ±100 for the full control effect; nearly all actives have a fitted effect of over 55% in size
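Seeding at 200 cells/uL, 12 h culture, 24 hr compound treatment, then luciferase reagent and a luminescence read; cells are HEK293 stably expressing a constitutively active GLP-1R plus cAMP-responsive luciferase.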
GLP1R cytotox: cytotoxic in the GLP-1 receptor inverse agonist counter-screen. HEK293 cAMP-luciferase reporter cells, luminescence, 24 h. actives 0.13% (n = 410,000). Potency, µM (series often up to 38.3 µM), inactives show top-dose activity change, negative = inhibition, usual class: inhibitors. AID 624418;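 also: loss of luciferase light is scored as toxicity; potency is read from the fitted curve at half-maximal effect; % is scaled to controls: 0 for no effect and ±100 for the full control effect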
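Here, cytotoxicity is scored as loss of luminescence. The MLSMR collection was tested on cells seeded in medium containing 10% Nu serum, with a 24 hr compound exposure preceded by 12 hours of culture.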
DRD3 antagonist: blocks the human D3 dopamine receptor. D3R cells, DiscoveRx beta-arrestin luminescence, antagonist mode; hits give low values. P35462. actives 2.5% (n = 360,000). max response, negative = inhibition, %; in the data active = max response below about -50%; inconclusive = no clear call, values can overlap the other calls; also: % is scaled to controls: 0 for no effect and ±100 for the full control effect
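Cells plated overnight at 1500 cells/well, then exposed to library compounds with dopamine controls for 90 minutes at 37 degrees C. DiscoveRx reagent added for 30–60 minutes at room temperature; luminescence read, quantitative HTS format.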
ClpP mod: qHTS Assay for Activators of ClpP; AID 651965, 2013; Potency, µM (top dose mostly 57.5 µM), for inactives: at the top dose activity change, negative = active; actives 1.9% (n = 340,000); purified B. subtilis ClpP, FRET peptide cleavage, 20 min; ATP-dependent Clp protease proteolytic subunit (Bacillus subtilis (strain 168)), P80244; active = well fitted falling curve with a large enough effect; inconclusive = small, poorly fitted or top-dose-only effect; inactive = no such curve, though single readings can be large or run the other way; also: potency is read from the fitted curve at half-maximal effect; the source files actives as falling curves though it sought activators and does not explain the sign; nearly all actives have a fitted effect of over 65% in size
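ClpP 10 microg/mL final, pH 8 Tris/KCl buffer with BSA, glycerol, Tween-20; compound pinned in; FRET-FV substrate; RT 20 min; Ex320/Em430; ΔFRET vs ADEP 5.8 microM, DMSO, no enzyme.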
D3 ag: agonists of human D3 dopamine receptor. P35462. max activation, %. actives 0.58% (n = 410,000). D3R DiscoveRx beta-arrestin cells, luminescence, 90 min; in the data active = max activation above about 30%; also: 0% is about no effect
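Agonist mode: compounds and dopamine controls were applied to plated cells for 90 min at 37 degrees C after an overnight attachment at 1500 cells/well. Luminescent read-out followed 30 - 60 minutes at room temperature with DiscoveRx detection reagent.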
GLP-1R agonist: agonists of human GLP-1 receptor | P43220 | HEK293 GLP-1R CRE-luciferase, luminescence, 4-6 h; cells express a hypersensitive GLP-1R form | AID 624172 | Potency, µM (titrated, usually from 45.6 µM), inactives show top-dose activation, usual class: activators | actives 0.007% (n = 380,000); also: potency is read from the fitted curve at half-maximal effect; % of control where 0% means no effect
An asterisk follows results filed as active; ? = inconclusive; . = not tested or not shown; [ ] = another dose, or the depositor's remark. Unless noted, calls follow the shape of the dose curve; as a rule, active = well fitted curve in the direction sought with a large enough effect; inconclusive = small, poorly fitted or top-dose-only effect, or another doubt; inactive = no such curve, though single readings can be large; an effect the other way counts as inactive or inconclusive.

SMILES	GLP-1R inv ag	GLP1R cytotox	DRD3 antagonist	ClpP mod	D3 ag	GLP-1R agonist
COc1ccc(NC(=O)C2(C)Cc3c(-c4cccc(C(F)(F)F)c4)ccnc3O2)cn1 (centres undefined)	?	-27%	-1	3%	-9	?
CCn1nnc(NC(=O)c2cccc(-c3cc4ccccc4oc3=O)c2)n1	12%	-17%	27	14µM*	4	0%
COc1ccccc1C(=O)N1CCCCC1CCN1CCOCC1 (centres undefined)	8%	-6%	.	0%	14	.
CCCCN(c1ccccc1)S(=O)(=O)N(C)C	-11%[7.66 µM]	-6%[7.66 µM]	-12	.	-1	0%
CCCN(CCC)c1ncnc2c1cnn2-c1ccc(OC)cc1	10µM*	-3%	33	-21%	34*	11%
CCOC(=O)C1=C(CN(C)Cc2ccccc2)NC(=O)NC1c1ccc(OC(C)C)cc1 (centres undefined)	?	-4%	.	-1%	-4	-4%
Cc1ccc(NC(=S)NC2CCN(Cc3ccccc3)CC2)cc1	?	3%[1.53 µM]	-61*	-1%	-27	-6%
COc1ccc(C(=O)Nc2ccc3nc(SCc4ccc(C)cc4)sc3c2)cc1	2%	4%	.	25µM*	2	.
Cc1ccc(NS(=O)(=O)c2cc(NC(=O)C(C)Oc3ccccc3)ccc2C)c(C)c1 (centres undefined)	10µM*	10%	-8	-4%	-6	-2%
O=C1C(=O)c2c(ccc3ccccc23)-c2ccccc21	?	?	-53*	.	-14	0%
Cc1cc2nnc(SC(C)C#N)n2c2ccccc12 (centres undefined)	48%	6%	4	-1%	-5	14%
O=C(Nc1ccn(CCCNC2CCN(Cc3ccccc3)CC2)c(=O)n1)OCc1ccccc1	?	1%	-53*	0%	-12	3%
CCOc1ccc(NC(=O)c2ccc(NC(=S)NC3CC3)cc2)cc1	1%	-1%	11	.	2	7%
COc1cc(C(=O)Nc2nc3ccc(S(=O)(=O)N4CCOCC4)cc3s2)cc(OC)c1OC	-8%	0%	?	-11%	3	4%
CCN1C(Br)=CCc2ccccc21	.	.	.	0%	.	.
COc1ccc(C2C(O)C(c3c[nH]c4ccccc34)=NN2C(=O)CCl)cc1 (centres undefined)	?	11µM*	-4	.	11	1%
Cc1oc2c(CN3CCCCC3)c(O)ccc2c(=O)c1-c1ccc(Br)cc1	-13%	2%	-14	.	-6	6%
N#Cc1cc(C(=O)c2ccccc2O)cn(-c2ccc(Cl)cc2)c1=O	?	3%	16	.	1	13%
O=S(=O)(c1ccc(Cl)cc1)c1nnn2c1nc(N1CCCCC1)c1sccc12	3%	27%	.	-4%	7	.
COc1ccc(-c2oc3ccc(N4CCOCC4)cc3c2C#CCO)cc1	-2%	-1%	95	4%	18	-3%
CCn1cnc2c1c(=O)n(Cc1cccc(Br)c1)c(=O)n2Cc1ccccc1	?	3%	-1	2%	35*	?
CCOC(=O)c1c(C)[nH]c(C(=O)COC(=O)c2[nH]c(C)c(C(C)=O)c2C)c1C	24%	-12%	16	1%	37*	-15%
CC[C@H](C)C(C(=O)N1CCN(C(=O)OC(C)(C)C)CC1)n1cc(C(Cc2ccc(O)cc2)NC(=O)OC(C)(C)C)nn1 (some centres undefined)	?	-26%	73	0%	52*	-1%
CCc1ccc2oc(-c3ccc(OC)cc3)cc(=Nc3cccc(C(=O)O)c3)c2c1	?	5%	-11	.	1	-1%
O=C(CN1CCc2ccccc2C1)Nc1ccccc1C(F)(F)F	?	8%	5	32µM*	-10	7%
SMILES	GLP-1R inv ag	GLP1R cytotox	DRD3 antagonist	ClpP mod	D3 ag	GLP-1R agonist
CN1CCN(CCOCCOc2c(Cl)cc(Cl)cc2Cl)CC1	11µM*	25%	?	1%	-45	-3%
COc1ccc(S(=O)(=O)Nc2cc3c(C(C)=O)c(C)oc3c3ccccc23)cc1	?	?	-15	1%	-6	5%
CCc1sc(-c2cc3cccc(OC)c3oc2=O)nc1-c1ccccc1	.	.	.	14µM*	.	.
COc1ccc(Cl)cc1NC(=O)NC1CCCCC1	?	6%	0	1%	-10	-1%
C[N+]1(CC(=O)c2ccc(Oc3ccc(C(=O)C[N+]4(C)CCOCC4)cc3)cc2)CCOCC1	.	.	.	0%	.	.
O=C(NCCc1ccccc1)c1cc2ccccc2oc1=O	17%	13%	15	-19%	7	-1%
COC(=O)c1ccccc1NC(=O)Oc1ccc(C(C)C)cc1	0%	-20%	7	32µM*	4	-7%
CN1CCC(=O)N(CCSc2ccc(Br)cc2)CC1	-5%	1%	-56*	-2%	-31	-2%
CC1=CC(c2ccccc2)n2nc(N3C(=O)C4CC=CCC4C3=O)nc2N1 (centres undefined)	-1%	79%	14	2.2µM*	-6	1%
COc1cccc(NC(=O)Cn2cc(C(=O)c3ccco3)c3ccccc32)c1	?	-22%	.	-8%	11	.
CCCCCCn1nc(C(=O)OCC(=O)c2c(N)n(C)c(=O)n(C)c2=O)c2ccccc2c1=O	2%	-12%	71	.	32*	11%
Cc1occc1-c1nnc(SCC(=O)c2ccc(Cl)cc2)n1C	0%	-13%	-56*	-3%	-12	0%
COc1cccc(C(=O)NNC(=O)CCN2CCN(c3ccccc3)CC2)c1	-10%	12%	?	-1%	9	-2%
Cc1ccc(CNC(=O)c2nn(-c3ccc(Cl)cc3)nc2CO)cc1	15%	10%	.	25µM*	-1	.
CCCCN1CC(C(=O)NCc2ccc(C)cc2)CC1=O (centres undefined)	9%	9%	-8	20µM*	-8	1%
Cc1ccc2nc(-c3ccc(N)cc3)sc2c1	4.5µM*	-8%	3	.	-18	-6%
COc1cc(CNC(=O)c2cnc(SC)nc2-c2ccccc2)cc(OC)c1OC	2%	28%	.	0%	0	.
COC(=O)CN(c1ccccn1)S(=O)(=O)c1ccccc1	7%	18%	?	11µM*	-5	-1%
